These results are taken from PubChem BioAssay (NCI).

Test systems include HCT-15 colon; HT29 colon; SNB-75 CNS; SNB-19 CNS; U251 CNS; PC-3 prostate; SK-MEL-5 melanoma; UACC-62 melanoma; LOX IMVI melanoma; SK-MEL-28 melanoma; SK-MEL-2 melanoma; EKVX NSCLC; SN12C renal; UO-31 renal; TK-10 renal; ACHN renal; CAKI-1 renal; A498 renal; CCRF-CEM leukemia; MOLT-4 leukemia.
What all share (test): NCI-60 one-dose screen, 48 h (100 = growth as untreated, 0 = no growth, -100 = all killed)
Settings in all cases: 10 µM

Molecules are shown by their SMILES. Compounds without any hit were thinned out: in the full panel of roughly 83,000, 20% have a hit.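 The test compound was applied at a single concentration to cells in 96-well plates for 48 hours, and percent growth was recorded.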 Values without a mark were called inactive. Activity calls are given as the source filed them. The calls were made as follows: active = growth percent below 10; inactive = the rest.

Consider `CC(C)(C)Nc1nc2cc(Cl)c(Cl)cc2nc1S(C)(=O)=O`, for which the growth is -35.8% (active) with HCT-15 colon; 47.4% in the assay on HT29 colon; 45.1% in the assay with SNB-75 CNS; 102% in the assay on SNB-19 CNS; 68.7% in the assay with U251 CNS; 54% in the assay with PC-3 prostate. Moreover, the growth is -17.4% (active) in the assay with SK-MEL-5 melanoma; 52.9% with UACC-62 melanoma; -98% (active) in the assay with LOX IMVI melanoma; 62.3% with SK-MEL-28 melanoma; 37.2% in the assay with SK-MEL-2 melanoma; 58.1% with EKVX NSCLC. Also, the growth in the assay on SN12C renal was 20.1%; in the assay on UO-31 renal, 90%; with TK-10 renal, 99.8%; with ACHN renal, 56.3%; with CAKI-1 renal, 53.2%; with A498 renal it was 142%. Further, the figures for the growth in the assay with CCRF-CEM leukemia and in the assay with MOLT-4 leukemia were -17.9% (active) and -3.12% (active), respectively.
For the compound `Cc1ccc(-c2nc(Nc3ccccc3C(=O)O)c3ccccc3n2)cc1`, the growth in the assay on HCT-15 colon was 4.66% (active); in the assay with HT29 colon, 17.8%; in the assay with SNB-75 CNS, 15.7%; in the assay with SNB-19 CNS, 8.82% (active); with U251 CNS, 18.4%; in the assay on PC-3 prostate, 15.7%. Moreover, the growth with SK-MEL-5 melanoma was -24.8% (active); in the assay on UACC-62 melanoma it was 11%; with LOX IMVI melanoma it was 8.57% (active); in the assay with SK-MEL-28 melanoma it was 28.8%; in the assay with SK-MEL-2 melanoma it was 5.75% (active); in the assay with EKVX NSCLC it was 13.1%. Further, the growth was 22.2% in the assay with SN12C renal; 12.6% with UO-31 renal; 58.9% in the assay with TK-10 renal; 7.89% (active) in the assay on ACHN renal; 21.1% in the assay on CAKI-1 renal; 21.6% in the assay with A498 renal. For the same compound, the growth was 12.8% in the assay with CCRF-CEM leukemia and 10.9% in the assay with MOLT-4 leukemia.
As to `N#Cc1ccc(-c2nn(-c3ccc(C(=O)O)cc3)cc2CNc2cc(Cl)cc(Cl)c2)cc1`, the growth was 25.6% with HCT-15 colon; 39.7% in the assay with HT29 colon; 78.5% in the assay on SNB-75 CNS; 55.8% in the assay with SNB-19 CNS; 32.8% in the assay with U251 CNS; 33.6% in the assay with PC-3 prostate. The growth in the assay on SK-MEL-5 melanoma was 23.9%; in the assay with UACC-62 melanoma, 28.5%; with LOX IMVI melanoma it was 7.12% (active); with SK-MEL-28 melanoma it was 18.1%; in the assay with SK-MEL-2 melanoma, 81.7%; in the assay on EKVX NSCLC, 63.3%. In addition, the growth in the assay on SN12C renal is 50.9%; with UO-31 renal it was 33.2%; in the assay on TK-10 renal, 111%; in the assay with ACHN renal, 55.3%; in the assay on CAKI-1 renal, 63%; in the assay with A498 renal it was 103%. Moreover, the growth in the assay with CCRF-CEM leukemia is 13.7%; with MOLT-4 leukemia, 15.8%.
With `CN(C)c1ccc(/C=C/C(=O)c2ccc(NC(=O)CN3C(=O)NC(C)(c4ccccc4)C3=O)cc2)cc1` (stereo not given), the growth was 26.9% with HCT-15 colon; 19.5% in the assay on HT29 colon; 80.6% in the assay with SNB-75 CNS; 70.5% in the assay with SNB-19 CNS; 46% in the assay on U251 CNS; 43.3% in the assay with PC-3 prostate. The growth with SK-MEL-5 melanoma was 23.2%; in the assay on UACC-62 melanoma, 46.6%; in the assay with LOX IMVI melanoma, 41.4%; in the assay on SK-MEL-28 melanoma it was 70.7%; in the assay on SK-MEL-2 melanoma it was 76.5%; in the assay with EKVX NSCLC it was 66.4%. Moreover, the growth with SN12C renal was 73.4%; with UO-31 renal, 57.7%; in the assay with TK-10 renal it was 97.3%; in the assay on ACHN renal it was 59.8%; in the assay with CAKI-1 renal, 66.4%; in the assay on A498 renal, 85.5%. Moreover, the growth in the assay with CCRF-CEM leukemia was 53.1%; with MOLT-4 leukemia, 36.6%.
As to `O=C1Nc2ccc(F)cc2/C1=C/c1cccc(OCc2ccccn2)c1`, the growth was 10.5% with HCT-15 colon; 26.2% with HT29 colon; 116% in the assay on SNB-75 CNS; 52.3% in the assay on SNB-19 CNS; 7.32% (active) in the assay with U251 CNS; 36.6% in the assay with PC-3 prostate. In addition, the growth in the assay with SK-MEL-5 melanoma is 31.1%; with UACC-62 melanoma it was 26.5%; in the assay with LOX IMVI melanoma, 1.13% (active); in the assay with SK-MEL-28 melanoma, 65.3%; in the assay with SK-MEL-2 melanoma, 46.6%; in the assay with EKVX NSCLC it was 28.3%. Further, the growth was 9.51% (active) in the assay on SN12C renal; 34% in the assay on UO-31 renal; 80.9% in the assay with TK-10 renal; 37.9% with ACHN renal; 17.2% with CAKI-1 renal; 87.3% in the assay on A498 renal. Moreover, the growth is 3.93% (active) in the assay on CCRF-CEM leukemia and 12.1% in the assay with MOLT-4 leukemia.
Regarding `O=c1c2ccccc2nc(COc2ccccc2)n1/N=C/c1ccc(N2CCOCC2)cc1`, the growth was 80.8% in the assay with HCT-15 colon; 93.8% with HT29 colon; 43.9% in the assay with SNB-75 CNS; 3.55% (active) with SNB-19 CNS; 51.5% with U251 CNS; 75.6% in the assay with PC-3 prostate. Moreover, the growth was 82% in the assay with SK-MEL-5 melanoma; 69.4% in the assay on UACC-62 melanoma; 69.6% with LOX IMVI melanoma; 83.3% with SK-MEL-28 melanoma; 70.4% in the assay on SK-MEL-2 melanoma; 69.7% in the assay with EKVX NSCLC. In addition, the growth in the assay with SN12C renal is 68%; with UO-31 renal, 69.3%; with TK-10 renal, 81.6%; in the assay with ACHN renal it was 60.6%; in the assay with CAKI-1 renal, 51.9%; in the assay with A498 renal, 78.2%. Moreover, the growth in the assay with CCRF-CEM leukemia was 97.7%; in the assay on MOLT-4 leukemia, 117%.
Consider `CC(=O)NNc1ccc2nnc(-c3ccc(Br)cc3)n2n1`, for which the growth in the assay on HCT-15 colon is 93.8%; in the assay with HT29 colon it was 103%; in the assay on SNB-75 CNS, 121%; in the assay with SNB-19 CNS it was 92%; in the assay on U251 CNS, 93.3%; in the assay on PC-3 prostate it was 93.6%. Besides, the growth with SK-MEL-5 melanoma is 95.4%; in the assay on UACC-62 melanoma, 87.9%; in the assay with LOX IMVI melanoma, 100%; in the assay with SK-MEL-28 melanoma, 106%; with SK-MEL-2 melanoma, 104%; in the assay with EKVX NSCLC, 81.7%. Further, the growth with SN12C renal was 105%; in the assay with UO-31 renal, 82.1%; with TK-10 renal, 103%; in the assay with ACHN renal, 101%; in the assay on CAKI-1 renal, 90.3%; in the assay with A498 renal, 83.4%. Further, the growth in the assay with CCRF-CEM leukemia is 40.1%; with MOLT-4 leukemia, 92.3%.
For the compound `N#Cc1ccc(-c2nn(-c3ccc(C(=O)O)cc3)cc2CNc2ccc(Oc3ccccc3)cc2)cc1`, the growth is 49.7% in the assay with HCT-15 colon; 34.4% in the assay on HT29 colon; 101% with SNB-75 CNS; 28.6% in the assay on SNB-19 CNS; 33.9% in the assay with U251 CNS; 29.5% in the assay with PC-3 prostate. Moreover, the growth was 70% in the assay with SK-MEL-5 melanoma; 21.9% in the assay on UACC-62 melanoma; 24.1% with LOX IMVI melanoma; 21.3% with SK-MEL-28 melanoma; 55.6% in the assay with SK-MEL-2 melanoma; 75% in the assay with EKVX NSCLC. The growth in the assay on SN12C renal is 34.1%; with UO-31 renal, 66.5%; with TK-10 renal, 77.1%; in the assay with ACHN renal, 47.3%; with CAKI-1 renal, 59.7%; in the assay on A498 renal, 73%. Also, the growth in the assay on CCRF-CEM leukemia was 19.3%; in the assay on MOLT-4 leukemia, 19.9%.
